Assay results from PubChem BioAssay (NCATS).
Records with an inconclusive call do not appear. A call without a number means that no potency is given here. Activity calls are given as the source filed them. Unless noted, the call rests on the fitted dose curve; in most records, active means well fitted curve in the direction sought with a large enough effect; inconclusive means small, poorly fitted or top-dose-only effect, or another doubt; inactive means no such curve, though single readings can be large; an effect the other way counts as inactive or inconclusive.

Columns and labels:
[1] = target: Cytochrome P450 2C9 (Homo sapiens) (UniProt P11712); experiment: Cytochrome P450 family 2 subfamily C member 9 (CYP2C9) small molecule antagonists: luciferase biochemical (cell-free) qHTS assay (AID 1645842; active means well fitted curve in the direction sought with a large enough effect in the repeat runs; an effect the other way counts as inactive or inconclusive; further: nearly all actives have a fitted effect of over 55% in size; further: potency means the concentration at half of the fitted maximal effect)
Sequence of Cytochrome P450 2C9 (Homo sapiens) (P11712 whole entry, looked up): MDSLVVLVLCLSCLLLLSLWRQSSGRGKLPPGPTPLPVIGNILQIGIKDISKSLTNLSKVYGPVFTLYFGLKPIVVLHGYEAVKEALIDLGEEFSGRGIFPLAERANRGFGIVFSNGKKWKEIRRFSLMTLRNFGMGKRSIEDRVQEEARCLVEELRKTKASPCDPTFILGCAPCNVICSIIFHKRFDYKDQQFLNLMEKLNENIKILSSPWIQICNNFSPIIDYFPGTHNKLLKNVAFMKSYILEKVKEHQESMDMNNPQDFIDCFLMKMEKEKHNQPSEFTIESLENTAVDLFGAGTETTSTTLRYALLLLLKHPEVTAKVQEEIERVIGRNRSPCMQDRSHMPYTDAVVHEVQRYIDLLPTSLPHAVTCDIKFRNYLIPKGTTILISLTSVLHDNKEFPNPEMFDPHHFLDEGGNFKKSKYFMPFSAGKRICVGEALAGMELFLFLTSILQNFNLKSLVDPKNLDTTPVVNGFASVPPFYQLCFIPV
Outline: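 P450-Glo CYP2C9 system: proluciferin substrate with enzyme in mix containing 0.4% BSA, 10 min at room temperature, then NADPH regeneration solution added and incubated 1 h at 37C. Detection reagent stopped reaction; luminescence read after 20 min as RLU.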

[2] = Primary qHTS for inhibitors of nuclear receptor binding SET domain protein 2 (NSD2) in an isogenic RCH-ACV NSD2 p.E1099K mutant (9B) (AID 1645876); further: nearly all actives have a fitted effect of over 70% in size; further: potency means the concentration at half of the fitted maximal effect
[3] = Primary qHTS for inhibitors of nuclear receptor binding SET domain protein 2 (NSD2) in an RCH-ACV wild type WT cells (2C) (AID 1645877); further: nearly all actives have a fitted effect of over 70% in size; further: potency means the concentration at half of the fitted maximal effect
[4] = target: Rap guanine nucleotide exchange factor 3 (Homo sapiens) (UniProt O95398); experiment: Confirmatory qHTS for agonist of cAMP-regulated guanine nucleotide exchange factor 3 (EPAC1) (AID 1645881);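 further: EPAC1 catalysed release of BODIPY-GDP from Rap1B seen as fluorescence loss; nearly all actives have a fitted effect of over 75% in size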
Sequence of Rap guanine nucleotide exchange factor 3 (Homo sapiens) (O95398 whole entry, looked up): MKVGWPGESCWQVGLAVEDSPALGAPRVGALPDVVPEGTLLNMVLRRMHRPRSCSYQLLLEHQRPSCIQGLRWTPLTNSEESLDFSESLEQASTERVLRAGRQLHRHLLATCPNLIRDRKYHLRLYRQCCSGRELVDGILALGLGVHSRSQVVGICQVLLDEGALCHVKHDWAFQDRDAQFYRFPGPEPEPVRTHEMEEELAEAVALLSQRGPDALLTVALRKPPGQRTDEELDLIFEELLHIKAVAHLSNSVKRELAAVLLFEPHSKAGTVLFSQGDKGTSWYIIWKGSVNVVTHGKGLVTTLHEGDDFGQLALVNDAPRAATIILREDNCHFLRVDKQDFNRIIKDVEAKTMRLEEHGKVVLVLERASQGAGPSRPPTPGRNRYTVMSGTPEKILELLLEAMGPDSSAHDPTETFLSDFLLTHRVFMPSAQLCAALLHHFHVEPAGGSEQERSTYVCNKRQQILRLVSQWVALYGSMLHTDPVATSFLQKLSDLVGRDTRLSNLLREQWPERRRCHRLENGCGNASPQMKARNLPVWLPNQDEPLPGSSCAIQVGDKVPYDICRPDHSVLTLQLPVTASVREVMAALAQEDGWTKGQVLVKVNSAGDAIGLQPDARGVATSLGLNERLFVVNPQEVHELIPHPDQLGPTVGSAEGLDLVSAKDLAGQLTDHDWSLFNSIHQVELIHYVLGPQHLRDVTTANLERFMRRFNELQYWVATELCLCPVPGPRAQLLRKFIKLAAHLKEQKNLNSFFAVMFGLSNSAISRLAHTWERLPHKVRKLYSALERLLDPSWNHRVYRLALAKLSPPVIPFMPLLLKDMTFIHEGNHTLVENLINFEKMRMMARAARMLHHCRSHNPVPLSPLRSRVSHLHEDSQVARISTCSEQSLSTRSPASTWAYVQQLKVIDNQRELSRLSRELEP

[5] = target: Rap guanine nucleotide exchange factor 4 (Homo sapiens) (UniProt Q8WZA2); experiment: Confirmatory qHTS for agonist of cAMP-regulated guanine nucleotide exchange factor 4 (EPAC2) (AID 1645884);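 further: nucleotide exchange releases bodipy-GDP from Rap1 and this lowers its fluorescence; nearly all actives have a fitted effect of over 65% in size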
Sequence of Rap guanine nucleotide exchange factor 4 (Homo sapiens) (Q8WZA2 whole entry, looked up): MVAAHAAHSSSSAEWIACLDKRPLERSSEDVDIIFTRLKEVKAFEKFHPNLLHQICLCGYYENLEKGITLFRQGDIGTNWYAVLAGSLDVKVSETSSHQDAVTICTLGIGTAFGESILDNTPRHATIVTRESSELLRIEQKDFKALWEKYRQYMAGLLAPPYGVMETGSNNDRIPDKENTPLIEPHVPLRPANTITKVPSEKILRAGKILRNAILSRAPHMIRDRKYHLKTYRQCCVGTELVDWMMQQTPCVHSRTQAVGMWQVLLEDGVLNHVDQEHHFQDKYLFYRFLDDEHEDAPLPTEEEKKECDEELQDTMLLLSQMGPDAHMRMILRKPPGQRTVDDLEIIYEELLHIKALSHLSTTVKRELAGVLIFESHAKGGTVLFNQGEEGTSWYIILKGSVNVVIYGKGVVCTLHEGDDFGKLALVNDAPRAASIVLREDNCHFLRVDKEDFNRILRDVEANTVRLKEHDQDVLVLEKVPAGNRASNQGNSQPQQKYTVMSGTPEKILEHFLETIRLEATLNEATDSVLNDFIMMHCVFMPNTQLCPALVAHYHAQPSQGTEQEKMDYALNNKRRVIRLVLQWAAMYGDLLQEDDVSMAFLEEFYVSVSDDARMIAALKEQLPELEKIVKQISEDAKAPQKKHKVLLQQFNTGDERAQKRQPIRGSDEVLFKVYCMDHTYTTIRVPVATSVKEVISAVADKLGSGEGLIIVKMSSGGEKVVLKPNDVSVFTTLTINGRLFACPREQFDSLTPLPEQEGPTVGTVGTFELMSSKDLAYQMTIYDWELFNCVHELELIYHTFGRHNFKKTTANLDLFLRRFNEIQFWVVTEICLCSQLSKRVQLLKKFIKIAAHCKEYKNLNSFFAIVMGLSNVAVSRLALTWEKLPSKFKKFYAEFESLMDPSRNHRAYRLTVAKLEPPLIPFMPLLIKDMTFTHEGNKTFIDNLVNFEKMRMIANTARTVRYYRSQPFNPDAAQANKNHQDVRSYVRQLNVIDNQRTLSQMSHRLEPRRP

[6] = target: Rap guanine nucleotide exchange factor 3 (Homo sapiens) (UniProt O95398); experiment: Confirmatory qHTS for antagonist of cAMP-regulated guanine nucleotide exchange factor 3 (EPAC1) (AID 1645880); further: potency means the concentration at half of the fitted maximal effect; nearly all actives have a fitted effect of over 55% in size
Outline: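 Released BODIPY-GDP fluoresces less than Rap1-bound BODIPY-GDP; the signal is followed at 480/540 nm at 5-min intervals over 30 min, after 5 min at room temperature. Reactions contain 100 nM EPAC1, 250 nM RAP1B-BODIPY-GDP and 50 uM GDP; results are normalized to ATA and DMSO.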

[7] = target: N-terminal Xaa-Pro-Lys N-methyltransferase 1 (Homo sapiens) (UniProt Q9BV86); experiment: Confirmatory qHTS for Inhibitors of N-terminal methyltransferase 1 (NTMT1): MTaseGlo Assay (AID 1645874);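 further: luminescence from SAH made as NTMT1 methylates SPKRIA peptide using SAM; series mostly up to about 100 µM; nearly all actives have a fitted effect of over 65% in size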
Sequence of N-terminal Xaa-Pro-Lys N-methyltransferase 1 (Homo sapiens) (Q9BV86 whole entry, looked up): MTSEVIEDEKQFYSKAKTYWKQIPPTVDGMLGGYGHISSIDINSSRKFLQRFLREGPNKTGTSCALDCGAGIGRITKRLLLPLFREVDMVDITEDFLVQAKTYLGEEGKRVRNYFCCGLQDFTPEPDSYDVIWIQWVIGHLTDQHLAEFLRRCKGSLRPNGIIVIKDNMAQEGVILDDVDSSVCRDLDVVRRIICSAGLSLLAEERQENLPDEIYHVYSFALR
Outline: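 SPKRIA peptide at 1 uM was methylated by 125 nM NTMT1 using 100 uM SAM over 30 min at room temperature, following a 15 min compound preincubation. Product SAH was detected luminescently.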

Which Potency [1] does the source give for O=C(O)C(=O)Nc1cccc(-c2nn[nH]n2)c1 here?
Its Potency is “inactive”.

What about the Potency [2] of the same molecule?
The Potency was “inactive”.

What about the Potency [3] of the same molecule?
The Potency was “inactive”.

Which Potency [1] does the source give for O=C(OCC1(COC(=O)c2cccnc2)CCCC(COC(=O)c2cccnc2)(COC(=O)c2cccnc2)C1O)c1cccnc1 here?
The Potency was 2.45 µM (active).

What about the Potency [2] of the same molecule?
The Potency was “inactive”.

What about the Potency [3] of the same molecule?
The Potency was “inactive”.

For CC(C)Cc1ccc(C(C)C(=O)OCc2ccccn2)cc1 (stereo not drawn), which Potency [1] is on record?
Its Potency is 9.77 µM (active).

What about the Potency [2] of the same molecule?
The Potency was “inactive”.

And the Potency [3]?
Its Potency is “inactive”.

For O=C(c1cc(O)c(O)c(O)c1)c1ccc(O)c(O)c1O, which Potency [1] is on record?
Its Potency is “inactive”.

What about the Potency [2] of the same molecule?
Its Potency is 2.37 µM (active).

And the Potency [3]?
Its Potency is 13.3 µM (active).

With CSCC[C@H](NC(=O)[C@H](Cc1c[nH]c2ccccc12)NC(=O)CCNC(=O)OC(C)(C)C)C(=O)N[C@@H](CC(=O)O)C(=O)N[C@@H](Cc1ccccc1)C(N)=O as the molecule, how does the Potency [1] read?
The Potency was “inactive”.

And the Potency [2]?
Its Potency is “inactive”.

What about the Potency [3] of the same molecule?
The Potency was “inactive”.

Which Potency [1] does the source give for CCCC(=O)OCOC(=O)C1=C(C)NC(C)=C(C(=O)OC)C1c1cccc(Cl)c1Cl (stereo not drawn) here?
Its Potency is 2.04 µM (active).

What about the Potency [2] of the same molecule?
The Potency was “inactive”.

And the Potency [3]?
The Potency was “inactive”.

For C[C@@]12CCC[C@H]1[C@@H]1CC[C@H]3C[C@@H](O)CC[C@]3(C)[C@H]1CC2, which Potency [1] is on record?
Its Potency is 22.9 µM (active).

What about the Potency [2] of the same molecule?
Its Potency is “inactive”.

What about the Potency [3] of the same molecule?
Its Potency is “inactive”.

Which Potency [1] does the source give for O=C(Nc1ccc(Cl)cc1)Nc1ccc(Cl)c(C(F)(F)F)c1 here?
The Potency was 11 µM (active).

What about the Potency [2] of the same molecule?
The Potency was 4.22 µM (active).

What about the Potency [3] of the same molecule?
Its Potency is 2.99 µM (active).

For O=C(O)[C@H](O)[C@@H](O)[C@H](O[C@@H]1O[C@H](CO)[C@H](O)[C@H](O)[C@H]1O)[C@H](O)CO, which Potency [1] is on record?
The Potency was “inactive”.

What about the Potency [2] of the same molecule?
Its Potency is “inactive”.

And the Potency [3]?
The Potency was “inactive”.

Which Potency [1] does the source give for [O-][n+]1cccc(/C(Cl)=N/OC[C@@H](O)CN2CCCCC2)c1 here?
Its Potency is “inactive”.

What about the Potency [2] of the same molecule?
Its Potency is “inactive”.

What about the Potency [3] of the same molecule?
Its Potency is “inactive”.

Which Potency [1] does the source give for Oc1ccccc1 here?
Its Potency is “inactive”.

What about the Potency [2] of the same molecule?
The Potency was “inactive”.

And the Potency [3]?
Its Potency is “inactive”.

Which results are given for C[C@]12CCC(=O)C=C1CC[C@@H]1[C@@H]2[C@@H](O)C[C@@]2(C)[C@H]1CC[C@]2(O)C(=O)COC(=O)CCC(=O)O?
Potency [1]: inactive; Potency [3]: 1.88 µM (active)

What does the source list for CCCCCOc1ccccc1/C(=C\SC)n1ccnc1?
Potency [1]: 3.89 µM (active); Potency [2]: 13.3 µM (active); Potency [3]: 13.3 µM (active)

For CCN1CCN(c2cc(-c3ccc(F)cc3)c3c(n2)CCCCCC3)CC1, which Potency [1] is on record?
The Potency was “inactive”.

And the Potency [2]?
The Potency was “inactive”.

And the Potency [3]?
Its Potency is “inactive”.

Which Potency [1] does the source give for Cc1ccc(C(=O)C(=O)O)cc1C here?
Its Potency is “inactive”.

And the Potency [2]?
Its Potency is “inactive”.

What about the Potency [3] of the same molecule?
Its Potency is “inactive”.

Which Potency [1] does the source give for CC(C)(C)CC(=O)OCC(=O)[C@@]1(O)CC[C@H]2[C@@H]3CCC4=CC(=O)C=C[C@]4(C)[C@H]3[C@@H](O)C[C@@]21C here?
Its Potency is 11 µM (active).

And the Potency [2]?
The Potency was 21.1 µM (active).

What about the Potency [3] of the same molecule?
Its Potency is 0.0531 µM (active).

What does the source list for COc1ccccc1OCC1CNC(=O)O1 (stereo not drawn)?
Potency [1]: inactive; Potency [2]: inactive; Potency [3]: inactive

What does the source list for COC(=O)C1=C(C)NC(COC(N)=O)=C(C(=O)OC(C)C)C1c1cccc(Cl)c1Cl (stereo not drawn)?
Potency [1]: 4.36 µM (active); Potency [2]: 18.8 µM (active); Potency [3]: 11.9 µM (active); Potency [4]: inactive; Potency [5]: inactive

Which Potency [1] does the source give for CC(=O)OCC[N+](C)(C)C here?
Its Potency is “inactive”.

And the Potency [2]?
The Potency was “inactive”.

And the Potency [3]?
The Potency was “inactive”.

With COc1cc(C=O)ccc1O as the molecule, how does the Potency [1] read?
The Potency was “inactive”.

What about the Potency [2] of the same molecule?
Its Potency is “inactive”.

And the Potency [3]?
Its Potency is “inactive”.

With COc1ccccc1N1CCN(CC(O)COc2cc(OC)c(OC)c(OC)c2)CC1 (stereo not drawn) as the molecule, how does the Potency [1] read?
The Potency was “inactive”.

And the Potency [2]?
Its Potency is “inactive”.

And the Potency [3]?
Its Potency is “inactive”.

Which results are given for CCOC(=O)C1=C(C)NC(C)=C(C(=O)OCC)C1c1ccccc1/C=C/C(=O)OC(C)(C)C?
Potency [1]: 0.49 µM (active); Potency [2]: 21.1 µM (active); Potency [3]: 16.8 µM (active)

What does the source list for O=C1[C@@H]2[C@H]3CC[C@H](C3)[C@@H]2C(=O)N1CCCCN1CCN(c2ncccn2)CC1?
Potency [1]: inactive; Potency [2]: inactive; Potency [3]: inactive

For COc1ccc2cc(C=O)ccc2c1, which Potency [1] is on record?
The Potency was 12.3 µM (active).

What about the Potency [2] of the same molecule?
The Potency was “inactive”.

And the Potency [3]?
The Potency was “inactive”.

Which results are given for OCCc1ccccc1?
Potency [1]: inactive; Potency [2]: inactive; Potency [3]: inactive

With C=CC[N+]1([C@H]2C[C@H]3[C@@H]4CC[C@H]5C[C@H](OC(C)=O)[C@@H](N6CCCCC6)C[C@]5(C)[C@H]4CC[C@]3(C)[C@H]2OC(=O)CC)CCCCC1 as the molecule, how does the Potency [1] read?
Its Potency is “inactive”.

What about the Potency [2] of the same molecule?
Its Potency is “inactive”.

What about the Potency [3] of the same molecule?
Its Potency is “inactive”.

With O=C(O)c1ccccc1S as the molecule, how does the Potency [1] read?
Its Potency is “inactive”.

What about the Potency [2] of the same molecule?
The Potency was “inactive”.

What about the Potency [3] of the same molecule?
The Potency was “inactive”.

For CSc1ccc(/C=C2/C(C)=C(CC(=O)O)c3cc(F)ccc32)cc1, which Potency [1] is on record?
The Potency was “inactive”.

What about the Potency [2] of the same molecule?
Its Potency is “inactive”.

What about the Potency [3] of the same molecule?
Its Potency is “inactive”.

Which Potency [1] does the source give for Cc1nc(N)nc(N)c1-c1ccc(Cl)c(Cl)c1 here?
The Potency was “inactive”.

What about the Potency [2] of the same molecule?
Its Potency is 0.266 µM (active).

What about the Potency [3] of the same molecule?
Its Potency is 0.299 µM (active).

Which Potency [1] does the source give for CC(C)(C)c1ccc(C(=O)CCCCl)cc1 here?
Its Potency is “inactive”.

What about the Potency [2] of the same molecule?
Its Potency is “inactive”.

And the Potency [3]?
The Potency was “inactive”.

What does the source list for O=C1CCCc2c(O)cccc21?
Potency [1]: inactive; Potency [2]: inactive; Potency [3]: inactive

Which Potency [1] does the source give for CC(CCc1ccc2c(c1)OCO2)NN (stereo not drawn) here?
Its Potency is 15.5 µM (active).

What about the Potency [2] of the same molecule?
The Potency was “inactive”.

What about the Potency [3] of the same molecule?
Its Potency is “inactive”.

What does the source list for CCCc1ncc(C(=O)O)s1?
Potency [1]: inactive; Potency [2]: inactive; Potency [3]: inactive

For C/C(=C1\CCOC(=O)S1)N(C=O)Cc1cnc(C)nc1N, which Potency [1] is on record?
Its Potency is “inactive”.

And the Potency [2]?
Its Potency is “inactive”.

What about the Potency [3] of the same molecule?
Its Potency is “inactive”.

Which results are given for O=C(Nc1ccc(S(=O)(=O)N2CCOCC2)cc1)c1cc(Cl)ccc1NS(=O)(=O)c1ccc(Cl)s1?
Potency [1]: 0.0436 µM (active); Potency [2]: inactive; Potency [3]: inactive; Potency [6]: 35.2 µM (active)

With CN1CCCN=C1/C=C/c1cccs1 as the molecule, how does the Potency [7] read?
The Potency was “inactive”.
